Several values for one entry are separate records, joined by “and”; a condition that tells them apart may be missing. Equal values may be shown once. Inconclusive results are not listed. Activity calls are given as the source filed them. How the source made its calls: active means hit-call score of the fitted dose curve at least 0.9, where 1 is the maximum; inconclusive means response in the unintended direction; inactive means score below 0.9.
What was measured:
[1] = ATG_M_06_XSP2: Attagene TRANS-FACTORIAL Multi-Species (XSP2) HepG2 Assay for M06 Transcription Factor (Internal Marker) (AID 2283811);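 further: internal background marker reporter mRNA measured by RT-PCR and capillary electrophoresis; hits are increases in signal above the DMSO baseline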
How it was run: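 Cells of the human liver line HepG2 carried transfected reporter transcription units and were treated for 24 h. Induced reporter transcripts were detected by fluorescence after RT-PCR and capillary electrophoresis, with activity fitted in the gain direction against DMSO.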

[2] = system: turtle Estrogen Receptor (ERa), gene 101933533; experiment: ATG_trERa_XSP2: Attagene TRANS-FACTORIAL Multi-Species (XSP2) HepG2 Assay for turtle Estrogen Receptor (ERa) (AID 2283812);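 further: actives raise reporter signal above DMSO so AC50 reflects agonist activity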
How it was run: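 Readout is reporter mRNA quantified by RT-PCR with capillary electrophoresis after 24 h compound exposure, increase relative to DMSO. Uses transiently transfected human HepG2 liver cells carrying a chimeric turtle ERa-Gal4 receptor driving GAL4-UAS reporters.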

[3] = system: turtle Androgen Receptor (AR), gene 101947425; experiment: ATG_trAR_XSP2: Attagene TRANS-FACTORIAL Multi-Species (XSP2) HepG2 Assay for turtle Androgen Receptor (AR) (AID 2283815)
How it was run: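 Reporter transcripts were quantified via RT-PCR and capillary electrophoresis and fitted upward against DMSO. Transiently transfected human HepG2 cells carrying NR-Gal4 chimeras were exposed 24 h, with 3 nM 6-alpha-fluorotestosterone plus 1.5 nM norgestrel added.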

[4] = target: zebrafish Estrogen Receptor (ER1), esr1 (gene 259252) (UniProt P57717); experiment: ATG_zfER1_XSP2: Attagene TRANS-FACTORIAL Multi-Species (XSP2) HepG2 Assay for zebrafish Estrogen Receptor (ER1) (AID 2283816)
Chain of zebrafish Estrogen Receptor (ER1), esr1 (gene 259252) (P57717 whole entry, looked up, the tested form may be a part): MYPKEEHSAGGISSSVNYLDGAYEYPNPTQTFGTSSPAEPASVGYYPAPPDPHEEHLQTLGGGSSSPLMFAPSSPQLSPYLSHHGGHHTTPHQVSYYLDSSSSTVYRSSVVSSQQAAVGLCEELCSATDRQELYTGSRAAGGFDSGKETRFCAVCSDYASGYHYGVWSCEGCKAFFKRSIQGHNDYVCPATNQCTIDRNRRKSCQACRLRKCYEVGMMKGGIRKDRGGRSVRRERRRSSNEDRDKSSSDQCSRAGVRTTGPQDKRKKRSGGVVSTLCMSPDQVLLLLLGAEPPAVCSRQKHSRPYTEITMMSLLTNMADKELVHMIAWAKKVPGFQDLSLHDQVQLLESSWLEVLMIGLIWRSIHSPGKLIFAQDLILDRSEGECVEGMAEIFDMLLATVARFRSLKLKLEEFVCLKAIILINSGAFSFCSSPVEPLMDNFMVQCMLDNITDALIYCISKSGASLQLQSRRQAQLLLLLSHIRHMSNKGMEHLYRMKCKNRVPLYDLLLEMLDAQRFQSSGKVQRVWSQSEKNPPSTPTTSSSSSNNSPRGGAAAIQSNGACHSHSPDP
How it was run: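 After 24 h compound exposure, RNA from transfected HepG2 cells was reverse-transcribed and reporter transcripts resolved by capillary electrophoresis. The TRANS format reads exogenous zebrafish ER1-Gal4 chimera activity on GAL4-UAS elements; gain of signal against DMSO.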

[5] = target: chicken Estrogen Receptor (ERa), ESR1 (gene 396099) (UniProt P06212); experiment: ATG_chERa_XSP2: Attagene TRANS-FACTORIAL Multi-Species (XSP2) HepG2 Assay for chicken Estrogen Receptor (ERa) (AID 2283817);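 further: actives raise reporter signal above DMSO so AC50 reflects ER activation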
Chain of chicken Estrogen Receptor (ERa), ESR1 (gene 396099) (P06212 whole entry, looked up, the tested form may be a part): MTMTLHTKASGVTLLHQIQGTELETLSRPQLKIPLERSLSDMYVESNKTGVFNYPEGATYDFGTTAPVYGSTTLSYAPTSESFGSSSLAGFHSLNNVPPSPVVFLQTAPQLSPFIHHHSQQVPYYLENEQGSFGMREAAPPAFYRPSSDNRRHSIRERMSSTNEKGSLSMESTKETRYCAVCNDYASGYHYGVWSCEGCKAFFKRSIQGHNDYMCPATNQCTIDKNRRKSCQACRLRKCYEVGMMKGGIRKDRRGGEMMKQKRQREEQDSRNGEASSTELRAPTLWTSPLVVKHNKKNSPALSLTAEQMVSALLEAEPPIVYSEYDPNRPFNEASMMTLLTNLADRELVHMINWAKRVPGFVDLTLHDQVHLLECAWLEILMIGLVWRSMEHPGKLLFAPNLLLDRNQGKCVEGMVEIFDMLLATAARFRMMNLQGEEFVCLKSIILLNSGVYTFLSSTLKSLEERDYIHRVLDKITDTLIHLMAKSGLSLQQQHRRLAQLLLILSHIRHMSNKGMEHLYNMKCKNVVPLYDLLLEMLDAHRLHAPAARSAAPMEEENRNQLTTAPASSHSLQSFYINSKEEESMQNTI
How it was run: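 Exogenous chicken ERa-Gal4 chimera activity was assessed in transfected human liver HepG2 cells after 24 h of treatment. Induced reporter mRNA was quantified fluorescently by capillary electrophoresis, with DMSO as baseline.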

[6] = system: zebrafish Estrogen Receptor (ER2a), gene 317734; experiment: ATG_zfER2a_XSP2: Attagene TRANS-FACTORIAL Multi-Species (XSP2) HepG2 Assay for zebrafish Estrogen Receptor (ER2a) (AID 2283818);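 further: hits raise reporter mRNA so AC50 reflects activation of zebrafish ER2a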
How it was run: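 Multiplexed trans-reporter readout: RT-PCR then capillary electrophoresis of reporter transcripts after 24 h compound treatment. Human HepG2 carries transfected zebrafish ER2a-Gal4 chimera; 3 nM 6-alpha-fluorotestosterone plus 1.5 nM norgestrel present. Induction scored against DMSO.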

[7] = system: chicken Androgen Receptor (AR), gene 422165; experiment: ATG_chAR_XSP2: Attagene TRANS-FACTORIAL Multi-Species (XSP2) HepG2 Assay for chicken Androgen Receptor (AR) (AID 2283819);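 further: hits raise reporter mRNA above DMSO so potency is for activation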
How it was run: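 Readout is reporter mRNA induction via RT-PCR/capillary electrophoresis after 24 h chemical exposure, positive direction relative to DMSO. Transiently transfected HepG2 express chimeric chicken AR–GAL4; AR stimulated by 3 nM 6-alpha-fluorotestosterone and 1.5 nM norgestrel.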

[8] = system: frog Estrogen Receptor (ER), gene 398734; experiment: ATG_frER1_XSP2: Attagene TRANS-FACTORIAL Multi-Species (XSP2) HepG2 Assay for frog Estrogen Receptor (ER) (AID 2283821);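 further: hits raise reporter mRNA above DMSO baseline so potency means agonist or activator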
How it was run: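 Gain-of-signal mRNA reporter assay, HepG2 human liver cells, 24 h dosing; transcripts read by fluorescent RT-PCR fragment analysis, DMSO as negative control.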

[9] = system: frog Androgen Receptor (AR), gene 399456; experiment: ATG_frAR_XSP2: Attagene TRANS-FACTORIAL Multi-Species (XSP2) HepG2 Assay for frog Androgen Receptor (AR) (AID 2283824);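 further: reporter mRNA from GAL4-UAS units driven by Xenopus AR-Gal4 chimera; actives raise reporter signal above DMSO so AC50 reflects agonist-like induction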
How it was run: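 Reporter transcript induction, read by RT-PCR with fluorescent capillary electrophoresis, in human liver HepG2 cells carrying an exogenous Xenopus AR-Gal4 fusion and GAL4-driven reporters; chemical exposure 24 hours, activity scored upward against DMSO controls.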

[10] = ATG_M_32_XSP2: Attagene TRANS-FACTORIAL Multi-Species (XSP2) HepG2 Assay for M19 Transcription Factor (Internal Marker) (AID 2283826)
How it was run: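 HepG2 cells transiently transfected with GAL4-UAS reporter transcription units, dosed with compound for 24 h in presence of 3 nM 6-alpha-fluorotestosterone and 1.5 nM norgestrel; reporter mRNA quantified by RT-PCR, FAM labelling, HpaI digestion and capillary electrophoresis.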

[11] = target: Estrogen receptor (Homo sapiens) (UniProt P03372); experiment: ATG_hERa_XSP2: Attagene TRANS-FACTORIAL Multi-Species (XSP2) HepG2 Assay for human Estrogen Receptor (ERa) (AID 2283827)
Chain of Estrogen receptor (Homo sapiens) (P03372 whole entry, looked up, the tested form may be a part): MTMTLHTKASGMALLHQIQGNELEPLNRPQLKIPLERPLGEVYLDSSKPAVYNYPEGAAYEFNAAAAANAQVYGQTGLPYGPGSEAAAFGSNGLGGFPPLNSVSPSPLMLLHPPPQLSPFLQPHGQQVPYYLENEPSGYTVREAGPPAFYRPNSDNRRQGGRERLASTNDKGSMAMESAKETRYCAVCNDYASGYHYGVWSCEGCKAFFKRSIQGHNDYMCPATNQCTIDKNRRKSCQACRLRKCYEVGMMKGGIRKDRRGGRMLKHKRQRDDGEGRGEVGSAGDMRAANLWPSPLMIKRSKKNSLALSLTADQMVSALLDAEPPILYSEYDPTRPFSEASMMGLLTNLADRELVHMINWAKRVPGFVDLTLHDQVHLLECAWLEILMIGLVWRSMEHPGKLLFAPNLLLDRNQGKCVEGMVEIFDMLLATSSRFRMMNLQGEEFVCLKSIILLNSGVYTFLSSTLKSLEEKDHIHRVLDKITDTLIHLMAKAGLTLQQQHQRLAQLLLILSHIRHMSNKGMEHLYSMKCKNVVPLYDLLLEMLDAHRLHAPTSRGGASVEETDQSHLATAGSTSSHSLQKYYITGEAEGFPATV
How it was run: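 Trans-activation of exogenous human ERa-Gal4 chimera read in HepG2 as reporter transcript after 24 h exposure; medium included 3 nM 6-alpha-fluorotestosterone and 1.5 nM norgestrel. Quantified by RT-PCR with capillary electrophoresis, positive-direction fitting against DMSO.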

[12] = system: frog Estrogen Receptor (ER2), gene 100174814; experiment: ATG_frER2_XSP2: Attagene TRANS-FACTORIAL Multi-Species (XSP2) HepG2 Assay for frog Estrogen Receptor (ER2) (AID 2283828)
How it was run: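 Induction of reporter mRNA, baseline set by DMSO, is the endpoint. The panel was run in transfected HepG2 cells over 24 h, with 3 nM 6-alpha-fluorotestosterone and 1.5 nM norgestrel present to stimulate androgen receptor.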

[13] = target: mouse Peroxisome Proliferator-activated Receptor gamma (PPARg), Pparg (gene 19016) (UniProt P37238); experiment: ATG_mPPARg_XSP2: Attagene TRANS-FACTORIAL Multi-Species (XSP2) HepG2 Assay for mouse Peroxisome Proliferator-activated Receptor gamma (PPARg) (AID 2283830);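 further: hits are gains in reporter mRNA above DMSO so AC50 marks activation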
Chain of mouse Peroxisome Proliferator-activated Receptor gamma (PPARg), Pparg (gene 19016) (P37238 whole entry, looked up, the tested form may be a part): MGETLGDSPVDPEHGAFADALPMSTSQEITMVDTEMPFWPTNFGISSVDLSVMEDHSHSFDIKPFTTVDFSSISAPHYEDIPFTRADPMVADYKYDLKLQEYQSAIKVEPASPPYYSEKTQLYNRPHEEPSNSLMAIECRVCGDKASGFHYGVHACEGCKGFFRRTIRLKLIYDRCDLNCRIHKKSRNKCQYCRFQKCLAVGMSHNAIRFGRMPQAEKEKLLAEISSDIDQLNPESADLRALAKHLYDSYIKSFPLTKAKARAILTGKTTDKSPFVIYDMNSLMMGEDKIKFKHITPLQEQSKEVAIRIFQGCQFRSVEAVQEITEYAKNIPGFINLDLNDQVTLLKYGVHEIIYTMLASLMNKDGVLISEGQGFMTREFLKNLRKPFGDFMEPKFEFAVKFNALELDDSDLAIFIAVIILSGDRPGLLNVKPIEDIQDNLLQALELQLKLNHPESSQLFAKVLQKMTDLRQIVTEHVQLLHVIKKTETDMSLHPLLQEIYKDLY
How it was run: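 Multiplexed TRANS reporter readout: after 24 h chemical exposure of transfected HepG2 cells (with 3 nM 6-alpha-fluorotestosterone, 1.5 nM norgestrel present), RNA reverse-transcribed, amplified, 6-FAM-labelled and resolved by capillary electrophoresis; mouse PPARg-Gal4 induction scored against DMSO.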

[14] = target: Nuclear receptor subfamily 1 group I member 2 (Mus musculus) (UniProt O54915); experiment: ATG_mPXR_XSP2: Attagene TRANS-FACTORIAL Multi-Species (XSP1) HepG2 Assay for mouse Pregnane X Receptor (PXR) (AID 2283831)
Chain of Nuclear receptor subfamily 1 group I member 2 (Mus musculus) (O54915 whole entry, looked up, the tested form may be a part): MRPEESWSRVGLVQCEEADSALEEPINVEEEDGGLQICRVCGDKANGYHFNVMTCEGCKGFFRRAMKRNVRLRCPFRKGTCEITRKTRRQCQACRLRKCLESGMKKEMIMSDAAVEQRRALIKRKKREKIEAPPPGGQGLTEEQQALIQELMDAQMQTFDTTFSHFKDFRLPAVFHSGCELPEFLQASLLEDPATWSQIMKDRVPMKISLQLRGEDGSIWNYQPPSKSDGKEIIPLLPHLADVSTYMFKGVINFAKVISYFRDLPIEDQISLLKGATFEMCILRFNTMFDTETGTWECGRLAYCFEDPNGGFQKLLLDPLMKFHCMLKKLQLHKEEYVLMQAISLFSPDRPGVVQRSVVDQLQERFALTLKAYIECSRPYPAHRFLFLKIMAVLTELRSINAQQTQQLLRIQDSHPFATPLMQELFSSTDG
How it was run: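 HepG2 cells transiently transfected with GAL4-UAS reporter units expressing chimeric NR-GAL4 proteins; reporter mRNA measured 24 h after dosing by RT-PCR with 6-FAM labelling and capillary electrophoresis, gain of signal relative to DMSO.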

[15] = system: zebrafish Peroxisome Proliferator-activated Receptor gamma (PPARg), gene 557037; experiment: ATG_zfPPARg_XSP2: Attagene TRANS-FACTORIAL Multi-Species (XSP2) HepG2 Assay for zebrafish Peroxisome Proliferator-activated Receptor gamma (PPARg) (AID 2283833);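 further: actives increase reporter signal over DMSO so AC50 reflects activation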
How it was run: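 HepG2 cells transiently transfected with GAL4-UAS reporter units expressing a zebrafish PPARg–GAL4 chimera; compound exposure 24 h. Reporter mRNA quantified by RT-PCR with fluorescent labelling and capillary electrophoresis; gain of signal fitted relative to DMSO baseline.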

[16] = target: GAL4 Transcription Factor (Internal Marker), GAL4 (gene 855828) (UniProt P04386); experiment: ATG_GAL4_XSP2: Attagene TRANS-FACTORIAL Multi-Species (XSP2) HepG2 Assay for GAL4 Transcription Factor (Internal Marker) (AID 2283814);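 further: GAL4 reporter mRNA background control in MRTU transfected cells not a receptor target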
Chain of GAL4 Transcription Factor (Internal Marker), GAL4 (gene 855828) (P04386 whole entry, looked up, the tested form may be a part): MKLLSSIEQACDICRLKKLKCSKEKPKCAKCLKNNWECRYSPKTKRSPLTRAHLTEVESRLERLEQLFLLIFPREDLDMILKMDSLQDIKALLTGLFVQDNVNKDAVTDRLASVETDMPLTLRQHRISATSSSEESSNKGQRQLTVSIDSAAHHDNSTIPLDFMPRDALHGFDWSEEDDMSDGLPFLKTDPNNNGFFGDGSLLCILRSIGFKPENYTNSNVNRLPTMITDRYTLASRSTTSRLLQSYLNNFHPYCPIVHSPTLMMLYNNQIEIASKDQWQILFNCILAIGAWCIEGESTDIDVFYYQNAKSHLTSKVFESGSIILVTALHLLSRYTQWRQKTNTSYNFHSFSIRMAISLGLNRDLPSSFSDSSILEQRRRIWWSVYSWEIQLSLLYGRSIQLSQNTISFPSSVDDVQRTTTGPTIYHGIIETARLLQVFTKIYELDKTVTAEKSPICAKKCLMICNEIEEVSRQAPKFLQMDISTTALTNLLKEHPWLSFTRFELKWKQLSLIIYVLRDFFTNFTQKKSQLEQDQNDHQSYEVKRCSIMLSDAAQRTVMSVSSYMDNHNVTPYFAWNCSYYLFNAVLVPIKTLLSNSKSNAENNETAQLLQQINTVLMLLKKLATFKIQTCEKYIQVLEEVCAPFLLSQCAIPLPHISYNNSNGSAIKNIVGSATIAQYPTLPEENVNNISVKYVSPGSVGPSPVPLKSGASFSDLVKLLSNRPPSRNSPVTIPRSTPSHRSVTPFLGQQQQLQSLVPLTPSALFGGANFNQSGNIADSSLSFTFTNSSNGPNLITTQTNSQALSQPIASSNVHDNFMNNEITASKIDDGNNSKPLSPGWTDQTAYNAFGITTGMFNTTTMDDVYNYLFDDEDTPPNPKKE
How it was run: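 Background-control readout: gain-of-signal fitted against DMSO. After 24 h exposure of transfected HepG2 (MRTU, GAL4-UAS reporters; 3 nM 6-alpha-fluorotestosterone, 1.5 nM norgestrel present), transcripts quantified by RT-PCR and capillary electrophoresis fluorescence.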

[17] = target: Peroxisome proliferator-activated receptor gamma (Homo sapiens) (UniProt P37231); experiment: ATG_hPPARg_XSP2: Attagene TRANS-FACTORIAL Multi-Species (XSP2) HepG2 Assay for human Peroxisome Proliferator-activated Receptor gamma (PPARg) (AID 2283829);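 further: actives raise reporter mRNA above DMSO so AC50 reflects PPARg activation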
Chain of Peroxisome proliferator-activated receptor gamma (Homo sapiens) (P37231 whole entry, looked up, the tested form may be a part): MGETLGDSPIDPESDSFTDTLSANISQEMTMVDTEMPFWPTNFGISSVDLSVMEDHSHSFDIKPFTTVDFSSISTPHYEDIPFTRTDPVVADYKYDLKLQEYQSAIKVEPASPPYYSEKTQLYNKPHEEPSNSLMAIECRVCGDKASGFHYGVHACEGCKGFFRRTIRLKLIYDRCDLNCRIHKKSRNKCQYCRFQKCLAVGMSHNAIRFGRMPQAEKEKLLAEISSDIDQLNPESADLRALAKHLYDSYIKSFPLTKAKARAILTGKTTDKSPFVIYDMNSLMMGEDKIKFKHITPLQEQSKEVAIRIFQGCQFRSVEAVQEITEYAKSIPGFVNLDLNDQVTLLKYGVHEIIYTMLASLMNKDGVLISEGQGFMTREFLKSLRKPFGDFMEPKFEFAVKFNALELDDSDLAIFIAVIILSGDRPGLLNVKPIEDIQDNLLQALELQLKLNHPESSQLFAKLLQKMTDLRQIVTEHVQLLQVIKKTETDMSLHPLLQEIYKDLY
How it was run: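 HepG2 cells transiently transfected with multiplexed GAL4-UAS reporter units for chimeric NR-Gal4 receptors, dosed 24 h. Reporter mRNA quantified by RT-PCR, 6-FAM labeling, HpaI digestion and capillary electrophoresis; gain-of-signal fitted against DMSO baseline.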

[18] = ATG_XTT_Cytotoxicity_XSP1: Cytotoxicity Assessment in the Attagene TRANS-FACTORIAL Multi-Species (XSP1) HepG2 Assay (AID 2283810)
How it was run: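 XTT viability readout taken at 24 hours post-dosing in HepG2 liver cells co-treated with 3 nM 6-alpha-fluorotestosterone. Signal loss relative to DMSO controls reflects cytotoxicity.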

[19] = target: Estrogen receptor beta (Homo sapiens) (UniProt Q92731); experiment: ATG_hERb_XSP2: Attagene TRANS-FACTORIAL Multi-Species (XSP2) HepG2 Assay for human Estrogen Receptor (ERb) (AID 2283813);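 further: actives raise reporter mRNA above DMSO so AC50 reflects agonist induction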
Chain of Estrogen receptor beta (Homo sapiens) (Q92731 whole entry, looked up, the tested form may be a part): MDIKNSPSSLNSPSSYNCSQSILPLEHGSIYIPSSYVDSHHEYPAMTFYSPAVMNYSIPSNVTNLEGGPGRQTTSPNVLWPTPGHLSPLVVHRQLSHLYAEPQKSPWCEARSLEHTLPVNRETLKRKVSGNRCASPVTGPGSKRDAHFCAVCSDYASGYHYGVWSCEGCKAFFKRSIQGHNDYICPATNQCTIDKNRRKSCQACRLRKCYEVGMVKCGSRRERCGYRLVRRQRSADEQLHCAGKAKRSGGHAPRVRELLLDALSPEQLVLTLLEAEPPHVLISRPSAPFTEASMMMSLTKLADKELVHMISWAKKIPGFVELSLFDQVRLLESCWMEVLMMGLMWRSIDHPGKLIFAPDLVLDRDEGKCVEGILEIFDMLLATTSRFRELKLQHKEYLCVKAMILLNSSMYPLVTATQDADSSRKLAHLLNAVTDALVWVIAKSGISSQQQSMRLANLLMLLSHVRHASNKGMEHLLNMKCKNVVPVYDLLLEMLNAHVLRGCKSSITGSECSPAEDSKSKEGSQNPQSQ
How it was run: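 Transient TRANS reporter system in HepG2: after 24 h of chemical, RNA is reverse-transcribed, reporter cDNA amplified, FAM-labelled and sized by capillary electrophoresis. Induction of the human ERb-Gal4 reporter is measured relative to DMSO.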

Measured: AC50

CC(C)(C)c1cc(O)ccc1O
active: [2] 15.3 µM | [5] 24.6 µM | [6] 43.8 µM | [8] 15.6 µM | [11] 33.1 µM | [12] 46.8 µM | [13] 70.6 µM
inactive: [1] | [3] | [4] | [7] | [9] | [10] | [14] | [15]

COP(=O)(OC)O/C(=C\Cl)c1cc(Cl)c(Cl)cc1Cl
active: [2] 3.18 µM | [5] 4.9 µM | [11] 9.68 µM | [17] 15 µM | [13] 14.8 µM | [15] 47.3 µM
inactive: [1] | [16] | [6] | [8] | [10] | [12]

CC1(C)CCC(Cc2ccc(Cl)cc2)C1(O)Cn1cncn1 (stereo unspecified)
active: [2] 5.11 µM | [5] 3.58 µM | [12] 26 µM | [13] 70.1 µM | [14] 2.82 µM
inactive: [18] | [1] | [16] | [4] | [6] | [8] | [10] | [11] | [17] | [15]

C[C@]12CC[C@H](O)CC1=CC[C@@H]1[C@@H]2CC[C@]2(C)C(=O)CC[C@@H]12
inactive: [1] | [16] | [10] | [17] | [13] | [15]
active: [2] 2.22 µM and 1.09 µM | [19] 1.14 µM and 962 nM | [4] 13.9 µM and 7.49 µM | [5] 2.19 µM and 1.14 µM | [6] 2.39 µM and 1.46 µM | [8] 3.14 µM and 1.55 µM | [12] 3.43 µM and 2.23 µM | [14] 6.42 µM and 5.9 µM

Reference: PubChem BioAssay (EPA / NIEHS)
